Source: PubChem (National Center for Advancing Translational Sciences (NCATS))
Pol eta inh-1 – qHTS for Inhibitors of Polymerase Eta; 390,000 tested, 1.2% active; recombinant Pol eta, fluorescent DNA replication assay; DNA polymerase eta (Homo sapiens), Q9Y253; Potency, µM (doses to about 114 µM), for inactives: top-dose activity change, negative = inhibition, usual class: inhibitors; further: on the % scale 0 is the no-effect control and ±100 the full control effect
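Pol eta (10 nM) was preincubated with compounds for 15 min at room temperature, after which fluorescent replication substrate (50 nM final) was added to start the reaction. Fluorescence was read kinetically at 0 and 10 min.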
Pol iota inh – qHTS for Inhibitors of Polymerase Iota; DNA polymerase iota (Homo sapiens), Q9UNA4; Pol iota fluorescent replication assay, 10 min; Potency, µM (doses to about 115 µM), inactives show at the top dose activity, negative = inhibition, usual class: inhibitors; 390,000 tested, 1% active; AID 588590, 2011
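Fluorescent replication assay read twice, at 0 min and 10 min after adding 50 nM (final) substrate. Enzyme (10 nM) and compounds were first incubated 15 min at room temperature; enzyme-free buffer wells were negative controls.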
WRN helicase inh – qHTS for Inhibitors of WRN Helicase; WRN helicase unwinding, fluorescent forked duplex, kinetic; 360,000 tested, 0.46% active; AID 651768, 2012; Potency, µM (doses to about 114 µM), for the others: at the top dose activity change, negative = inhibition, hits mostly inhibitors; further: on the % scale 0 is the no-effect control and ±100 the full control effect; nearly all actives have a fitted effect of over 55% in size
Target sequence (Q14191 whole entry, looked up): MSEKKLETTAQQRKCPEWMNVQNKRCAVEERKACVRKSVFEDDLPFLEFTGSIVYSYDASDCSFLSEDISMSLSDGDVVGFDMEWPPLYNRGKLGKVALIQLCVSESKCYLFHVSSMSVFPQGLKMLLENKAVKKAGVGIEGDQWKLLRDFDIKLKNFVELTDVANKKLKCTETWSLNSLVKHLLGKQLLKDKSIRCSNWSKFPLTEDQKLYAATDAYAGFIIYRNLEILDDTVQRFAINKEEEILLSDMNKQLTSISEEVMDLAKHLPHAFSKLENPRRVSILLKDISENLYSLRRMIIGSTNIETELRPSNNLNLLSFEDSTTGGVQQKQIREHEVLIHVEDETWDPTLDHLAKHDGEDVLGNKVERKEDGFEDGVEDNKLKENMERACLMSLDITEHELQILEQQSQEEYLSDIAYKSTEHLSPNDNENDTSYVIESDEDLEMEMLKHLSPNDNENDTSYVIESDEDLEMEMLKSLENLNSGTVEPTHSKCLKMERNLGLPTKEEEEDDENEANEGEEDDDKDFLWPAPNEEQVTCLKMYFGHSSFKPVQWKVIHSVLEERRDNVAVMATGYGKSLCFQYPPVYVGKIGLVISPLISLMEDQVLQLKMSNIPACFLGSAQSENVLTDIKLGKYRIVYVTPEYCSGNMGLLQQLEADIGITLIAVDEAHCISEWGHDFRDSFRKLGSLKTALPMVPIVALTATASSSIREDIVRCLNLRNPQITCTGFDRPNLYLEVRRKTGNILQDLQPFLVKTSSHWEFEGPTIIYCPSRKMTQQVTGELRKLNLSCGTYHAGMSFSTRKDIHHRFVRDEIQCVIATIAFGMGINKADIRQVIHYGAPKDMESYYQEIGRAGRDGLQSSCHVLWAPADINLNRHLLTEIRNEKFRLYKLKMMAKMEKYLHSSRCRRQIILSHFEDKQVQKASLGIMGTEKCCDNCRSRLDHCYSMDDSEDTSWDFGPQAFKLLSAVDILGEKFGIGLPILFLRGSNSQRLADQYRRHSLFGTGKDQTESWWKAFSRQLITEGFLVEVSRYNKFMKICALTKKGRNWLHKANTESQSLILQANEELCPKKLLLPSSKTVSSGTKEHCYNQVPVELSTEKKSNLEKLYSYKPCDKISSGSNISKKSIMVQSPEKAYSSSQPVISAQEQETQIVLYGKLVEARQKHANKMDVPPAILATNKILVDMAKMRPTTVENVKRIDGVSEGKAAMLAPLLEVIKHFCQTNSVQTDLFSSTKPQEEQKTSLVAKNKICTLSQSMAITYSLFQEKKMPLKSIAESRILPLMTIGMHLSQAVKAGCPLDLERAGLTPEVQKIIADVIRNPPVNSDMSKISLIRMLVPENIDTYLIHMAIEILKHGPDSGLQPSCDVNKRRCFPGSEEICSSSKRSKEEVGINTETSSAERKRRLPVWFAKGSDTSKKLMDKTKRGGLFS
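Kinetic fluorescence helicase assay: unwinding of a quenched forked DNA duplex (100 nM final) with 2 mM ATP final raises red fluorescence (525/598 nm). Compounds sat 15 min at room temperature with 20 nM WRN beforehand.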
Pol kappa inh-1 – qHTS for Inhibitors of Polymerase Kappa; Potency, µM (top dose mostly 107 µM), without a hit: at the top dose activity, negative = inhibition, actives largely listed as inhibitors; purified Pol kappa, fluorescent DNA synthesis assay, 10 min; DNA polymerase kappa (Homo sapiens), Q9UBT6; 400,000 tested, 0.53% active; further: on the % scale 0 is the no-effect control and ±100 the full control effect
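10 nM Pol kappa was preincubated with compounds for 15 min at room temperature. Reaction started with 50 nM (final) substrate. Fluorescence read kinetically at 0 and 10 min.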
Pol beta inh – qHTS Assay for Inhibitors of DNA Polymerase Beta. P06746. Pol beta primer extension/strand displacement, fluorescence kinetic. Potency, µM (highest dose often 114 µM), without a hit: at the top dose activity change, negative = inhibition, most hits filed as inhibitors. 340,000 tested, 1.3% active. AID 485314, 2010; further: on the % scale 0 is the no-effect control and ±100 the full control effect
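Pol beta (10 nM) and compounds were preincubated 15 min at room temperature, then 50 nM substrate (final) started primer extension/strand displacement. Reads were taken at 0 and 10 min; concentration-response data were fitted to a four-parameter Hill equation.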
L3MBTL1 block – qHTS Assay for the Inhibitors of L3MBTL1. AlphaScreen L3MBTL1–H3K9me1 peptide binding. Potency, µM (top dose mostly 57.1 µM), for inactives: top-dose activity, negative = inhibition, actives largely listed as inhibitors. 230,000 tested, 0.66% active; further: on the % scale 0 is the no-effect control and ±100 the full control effect; nearly all actives have a fitted effect of over 60% in size
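Displacement of a biotinylated histone H3(1-15) peptide monomethylated at Lys9 (75 nM) from L3MBTL1 (50 nM) was measured by AlphaScreen after a 30 min room-temperature compound incubation; cefsulodin titration served as intraplate control.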
Pol kappa inh-2 – qHTS for Inhibitors of Polymerase Kappa: Confirmatory Assay for Cherry-picked Compounds | Potency, µM, usual class: inhibitors | purified Pol-kappa, fluorescent strand-displacement substrate | shares compounds with Pol eta inh-1 | 920 tested, 76% active
Pol eta inh-2 – qHTS for Inhibitors of Polymerase Eta: Confirmatory Assay for Cherry-picked Compounds; 2,600 tested, 64% active; AID 720502, 2013; shares compounds with Pol eta inh-1; Potency, µM, actives largely listed as inhibitors; Pol eta primer extension, TAMRA/BHQ fluorescence, 10 min
Active calls of the source: *; ? = inconclusive; / = no result given; [ ] = dose if it differs, or a comment. This is a sample that favours compounds with a hit; in the whole collection about 2.5% have one here. The call rests on the fitted dose curve; in most records, active means well fitted curve in the direction sought with a large enough effect; inconclusive means small, poorly fitted or top-dose-only effect, or another doubt; inactive means no such curve, though single readings can be large; an effect the other way counts as inactive or inconclusive. Potency means the concentration at half of the fitted maximal effect.

SMILES | Pol eta inh-1 | Pol iota inh | WRN helicase inh | Pol kappa inh-1 | Pol beta inh | L3MBTL1 block | Pol eta inh-2 | others
Cc1cccc(C)c1NC(=O)CN(C)C(=O)c1ccc2nc[nH]c2c1 | ? | 22.4µM* | -8.4%[11.6 µM] | ? | / | ? | 67.5*
O=C(Nc1ccc(O)cc1)c1ccc2c(c1)C(=O)N(N1C(=O)c3ccccc3C1=O)C2=O | 1.6% | -20.2% | -13.0% | -13.6% | ? | / | /
Cc1ccc(/C=C2/C(=N)N3N=C(CC(=O)N4CCCC4)SC3=NC2=O)cc1 | -4.8% | 0.7% | -13.1% | -6.0% | 7.7% | / | /
COc1ccc(Cl)cc1NC(=O)CSc1nc(C)cc(C)n1 | -20.1% | 14.7% | -3.2% | -16.7% | 8.1% | -0.5% | /
Cc1ccc(C)c(N2CCN(S(=O)(=O)c3cccc4cccnc34)CC2)c1 | -19.6% | 100.5% | 3.5%[57.1 µM] | -11.8% | 10.6% | / | /
COc1ccc(/C=C2\SC(=S)N(CCCC(=O)Nc3ccc(C(=O)O)cc3)C2=O)cc1OC | ? | 56.2µM* | ? | -27.3% | ? | / | / | Pol kappa inh-2=42.3*
CCC(=O)Nc1ccc(C(=O)N/N=C/c2c(C)[nH]c3ccccc23)cc1 | -12.1% | 48.6% | -13.3% | -18.7% | ? | -2.3% | /
CSc1ccc(NC(=O)C2(C)CCN2C(=O)C2(c3ccccc3)CC2)cc1 (stereo not given) | / | / | -6.8% | / | / | / | /
Cc1cc2c(=O)n(Cc3ccco3)c(SCC(=O)NCc3ccco3)nc2s1 | ? | 35.5µM* | -27.2% | ? | ? | -23.1% | ?
NC(=O)c1ccc(-n2nnnc2SCC(=O)c2ccc(O)c(O)c2)cc1 | 10µM* | 14.1µM* | 35.5µM* | 25.1µM* | 10µM* | ? | 42.6*
O=C(N/N=C/c1cccc(O)c1)c1cc(-c2ccc3c(c2)OCO3)n[nH]1 | -12.4% | ? | 3.6% | -8.2% | ? | -14.4% | /
CC(C)c1ccc(NS(=O)(=O)c2ccc3[nH]cc(C(=O)N4CCCC4)c(=O)c3c2)cc1 | ? | 79.4µM* | / | ? | ? | / | 42.6*
COCCNC(=O)c1ccc(CS(=O)(=O)c2ccc(OC)cc2)o1 | -10.2% | -17.0% | -6.7% | 8.6% | 36.9% | -4.0% | /
O=C1CCCN2N=C(SCC(=O)Nc3nc4ccccc4s3)SC2=N1 | -17.3% | -24.3% | -12.5% | -21.8% | ? | -13.0% | /
Cc1nc2ncnn2c(N2CCN(C(=O)Cc3cccs3)CC2)c1C | 79.4µM* | ? | ? | ? | 20µM* | / | ?
Cc1nc(NC(=O)c2ccc(Br)o2)ccc1Br | 5.2% | 7.7% | 5.0% | 2.9% | -0.1% | / | /
Cc1ccccc1NS(=O)(=O)c1ccc2[nH]cc(C(=O)N3CCCC3)c(=O)c2c1 | 89.1µM* | ? | / | 5.4%[60.1 µM] | ? | / | ?
COc1ccccc1OCCn1c(SCC(=O)O)nc2ccccc21 | 22.4µM* | ? | -4.6%[11.6 µM] | 79.4µM* | 28.2µM* | ? | ? | Pol kappa inh-2=33.6*
N#Cc1c(-c2ccccc2)nc(SCC(=O)Nc2ccc(OC(F)(F)Cl)cc2)[nH]c1=O | ? | 11.6% | -0.3%[11.6 µM] | 4.6% | 22.4µM* | / | / | Pol kappa inh-2=?
O=C(Nc1cccc(C(=O)O)c1)/C(=C\c1ccco1)NC(=O)c1ccc(Br)o1 | 17.8µM* | ? | -5.0%[11.6 µM] | 79.4µM* | ? | / | 37.9* | Pol kappa inh-2=23.8*
O=[N+]([O-])c1cccc2c(Br)[nH]nc12 | -8.7%[57.1 µM] | -3.4%[58.9 µM] | / | 3.0%[60.1 µM] | 11.4%[57.1 µM] | / | /
Cc1cccc(Nc2nnc(SC/C(O)=C(\C#N)c3nc4ccccc4[nH]3)s2)c1 | ? | -5.0% | -21.3%[57.1 µM] | -17.8% | ? | -18.2% | /
O=C(CSc1nc2scc(-c3ccco3)c2c(=O)n1-c1ccccc1)N1CCOCC1 | -10.0% | -1.9%[58.9 µM] | -2.7% | -13.0% | 15.9% | -7.5% | /
N=C1/C(=C\c2coc3ccc(O)cc3c2=O)C(=O)N=C2SC=CN12 | 12.6µM* | ? | 56.2µM* | ? | 3.98µM* | ? | 19*
CS(=O)(=O)N1Cc2ccccc2CC1C(=O)OCC(=O)NCc1ccccc1 (stereo not given) | 15.8µM* | 79.4µM* | ? | ? | / | -18.2% | ?
SMILES | Pol eta inh-1 | Pol iota inh | WRN helicase inh | Pol kappa inh-1 | Pol beta inh | L3MBTL1 block | Pol eta inh-2 | others
COc1ccc(C(=O)N[C@H](C(=O)Nc2sccc2C(N)=O)C(C)C)cc1 | 12.2% | 31.0% | -5.9% | -13.1% | -17.8% | / | /
CSc1ccc(/C=C2/C(=N)N3N=C(CC(=O)N4CCCC4)SC3=NC2=O)cc1 | 39.8µM* | 79.4µM* | 5.2%[11.6 µM] | ? | 7.0% | / | ?
CSCC[C@H](NS(=O)(=O)c1ccc(C(C)=O)cc1)c1nnc2ccccn12 | 14.1µM* | -21.1% | ? | -19.1% | 79.4µM* | / | 67.5*
COc1cc2c(cc1[N+](=O)[O-])-c1ccc([N+](=O)[O-])cc1C2=NNC(N)=S | 10µM* | / | -26.3% | / | / | / | / | Pol kappa inh-2=67*
OCCCNc1c2ccccc2nc2ccccc12 | -2.6% | 22.4µM* | -5.9%[11.6 µM] | 79.4µM* | 17.8µM* | / | / | Pol kappa inh-2=?
CN1CCN(c2cc(=O)n(Cc3ccc(F)cc3)c(=O)[nH]2)CC1 | -7.5% | 0.5% | -2.9% | -27.1% | -12.7% | 7.6% | /
O=C(N/N=C/c1ccc2c(c1)OCO2)c1ccc(NS(=O)(=O)c2cccs2)cc1 | -11.4% | 125.6% | -25.5% | -19.1% | -1.9% | -0.5% | /
CC(=O)/C(N=Nc1ccc(C(=O)O)cc1[N+](=O)[O-])=C(\C)O | 11.2µM* | 50.1µM* | 3.6%[11.6 µM] | ? | ? | / | ?
COc1ccc(-n2c(C)cc(/C=C3\C(=N)N4N=C(CC(=O)N5CCOCC5)SC4=NC3=O)c2C)c(OC)c1 | 39.8µM* | 44.7µM* | -22.9% | ? | ? | / | ?
O=C1NC(=Nc2ccccc2)/C(=C/c2ccco2)S1 | -15.7% | ? | -3.6% | -35.8% | ? | -17.5% | /
O=C(OCc1cc(=O)n2ccsc2n1)c1ccccc1NCCO | 22.4µM* | 20µM* | -11.4%[11.6 µM] | ? | / | ? | ?
COc1ccc(NC(=O)/C(C#N)=C\c2ccc(-c3cc(C(=O)O)ccc3C)o2)cc1 | 20µM* | ? | ? | ? | 22.4µM* | ? | 42.6* | Pol kappa inh-2=47.4*
